From ChEMBL document CHEMBL2218924, “A broad activity screen in support of a chemogenomic map for kinase signalling research and drug discovery” (Biochem J, 2013)

Tests used:
[1] = target: Tyrosine-protein kinase SYK (Homo sapiens) (UniProt P43405); conditions: at 10 µM
[2] = target: T1, Serine/threonine-protein kinase TAO1 (Homo sapiens) (UniProt Q7L7X3); conditions: at 10 µM
T1 sequence (whole entry): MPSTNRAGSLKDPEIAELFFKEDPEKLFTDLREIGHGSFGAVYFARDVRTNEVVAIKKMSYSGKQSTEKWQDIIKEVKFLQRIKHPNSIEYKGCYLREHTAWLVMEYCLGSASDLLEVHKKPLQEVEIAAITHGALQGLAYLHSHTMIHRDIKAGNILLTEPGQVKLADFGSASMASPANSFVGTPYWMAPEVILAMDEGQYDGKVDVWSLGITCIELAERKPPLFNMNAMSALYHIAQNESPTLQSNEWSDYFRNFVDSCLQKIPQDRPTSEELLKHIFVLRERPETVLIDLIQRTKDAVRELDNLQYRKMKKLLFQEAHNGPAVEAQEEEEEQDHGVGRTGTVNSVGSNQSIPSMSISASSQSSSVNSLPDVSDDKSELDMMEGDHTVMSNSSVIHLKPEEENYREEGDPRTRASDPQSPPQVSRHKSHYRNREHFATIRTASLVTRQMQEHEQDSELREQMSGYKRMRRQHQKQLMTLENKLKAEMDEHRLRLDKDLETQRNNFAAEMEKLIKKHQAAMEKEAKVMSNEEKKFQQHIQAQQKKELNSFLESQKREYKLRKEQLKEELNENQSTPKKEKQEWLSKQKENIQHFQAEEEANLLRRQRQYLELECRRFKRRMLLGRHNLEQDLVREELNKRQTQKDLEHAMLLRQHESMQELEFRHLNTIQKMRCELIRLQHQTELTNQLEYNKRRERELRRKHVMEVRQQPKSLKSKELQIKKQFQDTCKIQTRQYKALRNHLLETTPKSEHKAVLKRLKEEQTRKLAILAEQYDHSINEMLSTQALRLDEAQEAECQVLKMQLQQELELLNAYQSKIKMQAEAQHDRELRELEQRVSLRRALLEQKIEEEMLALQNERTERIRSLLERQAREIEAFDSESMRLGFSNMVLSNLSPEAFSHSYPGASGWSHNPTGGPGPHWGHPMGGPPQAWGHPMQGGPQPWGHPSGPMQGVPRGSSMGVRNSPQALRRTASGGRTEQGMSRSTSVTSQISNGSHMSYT

[3] = target: T2, Serine/threonine-protein kinase TAO2 (Homo sapiens) (UniProt Q9UL54); conditions: at 10 µM
T2 sequence (whole entry): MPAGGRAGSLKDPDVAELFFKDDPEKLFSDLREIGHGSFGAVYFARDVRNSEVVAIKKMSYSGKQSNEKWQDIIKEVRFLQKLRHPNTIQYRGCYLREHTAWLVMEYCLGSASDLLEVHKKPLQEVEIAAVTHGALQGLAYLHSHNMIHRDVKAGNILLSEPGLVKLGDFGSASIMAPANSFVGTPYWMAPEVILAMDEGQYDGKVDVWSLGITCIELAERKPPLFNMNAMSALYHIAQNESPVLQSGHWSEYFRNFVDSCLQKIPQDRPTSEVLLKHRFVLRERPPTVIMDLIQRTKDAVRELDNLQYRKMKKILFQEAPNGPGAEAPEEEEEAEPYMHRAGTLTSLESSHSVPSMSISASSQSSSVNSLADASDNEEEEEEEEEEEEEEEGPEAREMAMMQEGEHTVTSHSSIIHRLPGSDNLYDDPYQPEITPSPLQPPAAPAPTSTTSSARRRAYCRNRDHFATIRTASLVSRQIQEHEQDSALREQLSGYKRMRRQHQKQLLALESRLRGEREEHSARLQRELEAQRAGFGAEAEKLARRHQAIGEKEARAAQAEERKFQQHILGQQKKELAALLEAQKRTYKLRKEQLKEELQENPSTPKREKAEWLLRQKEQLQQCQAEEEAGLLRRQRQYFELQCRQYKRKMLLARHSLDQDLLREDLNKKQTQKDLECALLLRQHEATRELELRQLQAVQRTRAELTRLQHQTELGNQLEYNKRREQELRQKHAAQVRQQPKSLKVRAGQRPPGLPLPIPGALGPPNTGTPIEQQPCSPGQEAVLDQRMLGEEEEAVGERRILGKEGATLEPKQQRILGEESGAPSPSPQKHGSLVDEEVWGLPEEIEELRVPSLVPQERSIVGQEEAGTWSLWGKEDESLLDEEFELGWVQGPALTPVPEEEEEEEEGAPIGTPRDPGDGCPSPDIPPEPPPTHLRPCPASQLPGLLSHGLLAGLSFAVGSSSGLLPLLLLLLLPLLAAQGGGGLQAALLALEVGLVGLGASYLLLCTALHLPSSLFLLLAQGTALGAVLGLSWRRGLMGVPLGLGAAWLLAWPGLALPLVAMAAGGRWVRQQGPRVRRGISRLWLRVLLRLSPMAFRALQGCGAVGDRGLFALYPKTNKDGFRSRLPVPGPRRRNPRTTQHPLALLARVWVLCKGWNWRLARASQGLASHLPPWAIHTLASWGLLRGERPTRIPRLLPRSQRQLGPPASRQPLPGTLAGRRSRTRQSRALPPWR

[4] = target: T3, Serine/threonine-protein kinase TBK1 (Homo sapiens) (UniProt Q9UHD2); conditions: at 1 µM
T3 sequence (whole entry): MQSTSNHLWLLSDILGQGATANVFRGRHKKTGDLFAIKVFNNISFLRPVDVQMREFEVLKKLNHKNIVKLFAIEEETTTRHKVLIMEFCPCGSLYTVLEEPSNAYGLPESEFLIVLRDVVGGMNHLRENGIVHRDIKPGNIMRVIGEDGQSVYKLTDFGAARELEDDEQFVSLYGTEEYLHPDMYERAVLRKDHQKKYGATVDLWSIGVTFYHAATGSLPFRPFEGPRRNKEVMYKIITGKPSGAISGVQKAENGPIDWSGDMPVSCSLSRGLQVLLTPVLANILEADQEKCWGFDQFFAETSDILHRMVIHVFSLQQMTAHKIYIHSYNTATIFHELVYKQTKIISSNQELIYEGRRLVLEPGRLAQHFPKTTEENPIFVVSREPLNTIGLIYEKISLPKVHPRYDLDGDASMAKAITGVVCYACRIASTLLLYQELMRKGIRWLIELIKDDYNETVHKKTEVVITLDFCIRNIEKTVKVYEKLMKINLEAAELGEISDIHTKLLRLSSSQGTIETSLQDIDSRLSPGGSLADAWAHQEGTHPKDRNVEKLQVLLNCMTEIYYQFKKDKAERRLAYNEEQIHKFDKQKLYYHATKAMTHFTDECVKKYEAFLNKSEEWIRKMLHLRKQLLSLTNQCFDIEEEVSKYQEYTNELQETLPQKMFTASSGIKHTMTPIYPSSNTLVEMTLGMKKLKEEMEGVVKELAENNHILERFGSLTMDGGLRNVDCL

[5] = target: T3, Serine/threonine-protein kinase TBK1 (Homo sapiens); conditions: at 10 µM
[6] = target: T4, TGF-beta receptor type-1 (Homo sapiens) (UniProt P36897); conditions: at 1 µM
T4 sequence (whole entry): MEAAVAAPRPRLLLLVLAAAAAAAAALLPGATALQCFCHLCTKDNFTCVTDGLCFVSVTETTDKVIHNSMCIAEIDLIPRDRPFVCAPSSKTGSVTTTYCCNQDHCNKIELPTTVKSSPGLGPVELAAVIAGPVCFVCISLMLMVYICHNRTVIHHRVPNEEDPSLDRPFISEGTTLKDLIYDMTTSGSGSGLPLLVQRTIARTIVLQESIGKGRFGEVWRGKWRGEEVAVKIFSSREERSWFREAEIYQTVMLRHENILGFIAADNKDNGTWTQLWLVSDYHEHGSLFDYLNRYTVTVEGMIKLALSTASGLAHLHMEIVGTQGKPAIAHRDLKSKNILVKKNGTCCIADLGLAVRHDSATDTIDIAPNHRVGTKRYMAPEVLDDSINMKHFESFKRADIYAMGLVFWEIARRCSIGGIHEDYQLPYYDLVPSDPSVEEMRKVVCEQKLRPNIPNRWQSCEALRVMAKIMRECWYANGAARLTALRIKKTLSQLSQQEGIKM

[7] = target: T4, TGF-beta receptor type-1 (Homo sapiens); conditions: at 10 µM
[8] = target: T5, Inhibitor of nuclear factor kappa-B kinase subunit alpha (Homo sapiens) (UniProt O15111); conditions: at 1 µM
T5 sequence (whole entry): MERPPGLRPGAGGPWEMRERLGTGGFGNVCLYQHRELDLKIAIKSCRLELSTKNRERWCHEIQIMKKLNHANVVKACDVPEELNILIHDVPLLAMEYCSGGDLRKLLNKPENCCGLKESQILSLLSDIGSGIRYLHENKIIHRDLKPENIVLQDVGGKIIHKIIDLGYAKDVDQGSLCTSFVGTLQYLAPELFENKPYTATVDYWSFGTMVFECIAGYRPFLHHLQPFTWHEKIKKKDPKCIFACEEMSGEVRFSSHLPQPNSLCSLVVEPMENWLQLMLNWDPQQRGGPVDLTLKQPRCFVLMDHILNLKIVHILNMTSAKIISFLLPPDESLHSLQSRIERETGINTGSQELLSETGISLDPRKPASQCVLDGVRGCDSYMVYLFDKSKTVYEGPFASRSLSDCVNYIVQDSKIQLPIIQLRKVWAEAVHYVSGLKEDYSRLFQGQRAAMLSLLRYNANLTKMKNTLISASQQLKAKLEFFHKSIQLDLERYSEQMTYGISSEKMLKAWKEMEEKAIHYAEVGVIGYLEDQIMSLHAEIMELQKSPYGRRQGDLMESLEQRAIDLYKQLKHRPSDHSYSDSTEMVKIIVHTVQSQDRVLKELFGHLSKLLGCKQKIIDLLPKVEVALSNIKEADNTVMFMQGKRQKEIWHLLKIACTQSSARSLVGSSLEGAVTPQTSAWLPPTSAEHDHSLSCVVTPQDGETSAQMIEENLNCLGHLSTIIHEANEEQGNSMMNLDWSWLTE

[9] = target: T5, Inhibitor of nuclear factor kappa-B kinase subunit alpha (Homo sapiens); conditions: at 10 µM
[10] = target: T6, Inhibitor of nuclear factor kappa-B kinase subunit beta (Homo sapiens) (UniProt O14920); conditions: at 1 µM
T6 sequence (whole entry): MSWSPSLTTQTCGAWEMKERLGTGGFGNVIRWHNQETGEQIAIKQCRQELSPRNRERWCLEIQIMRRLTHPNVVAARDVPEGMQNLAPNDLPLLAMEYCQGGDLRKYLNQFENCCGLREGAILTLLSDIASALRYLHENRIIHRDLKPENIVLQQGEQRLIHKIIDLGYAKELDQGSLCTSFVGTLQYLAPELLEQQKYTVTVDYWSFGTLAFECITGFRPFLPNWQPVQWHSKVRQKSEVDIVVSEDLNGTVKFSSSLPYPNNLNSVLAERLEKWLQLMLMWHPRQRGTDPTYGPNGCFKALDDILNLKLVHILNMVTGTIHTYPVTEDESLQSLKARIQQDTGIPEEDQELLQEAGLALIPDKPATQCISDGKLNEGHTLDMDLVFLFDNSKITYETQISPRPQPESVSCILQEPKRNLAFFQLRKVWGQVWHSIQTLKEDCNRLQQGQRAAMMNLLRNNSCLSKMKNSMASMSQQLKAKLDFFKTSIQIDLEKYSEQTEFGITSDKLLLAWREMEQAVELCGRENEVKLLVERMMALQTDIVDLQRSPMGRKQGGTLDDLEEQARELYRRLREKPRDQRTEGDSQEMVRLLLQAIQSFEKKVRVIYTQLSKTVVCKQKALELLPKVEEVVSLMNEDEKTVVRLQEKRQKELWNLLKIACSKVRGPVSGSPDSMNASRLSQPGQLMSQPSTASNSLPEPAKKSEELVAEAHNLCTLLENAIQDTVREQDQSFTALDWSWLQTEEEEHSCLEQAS

[11] = target: T6, Inhibitor of nuclear factor kappa-B kinase subunit beta (Homo sapiens); conditions: at 10 µM
[12] = target: T2, Serine/threonine-protein kinase TAO2 (Homo sapiens); conditions: at 1 µM
[13] = target: T7, Serine/threonine-protein kinase TAO3 (Homo sapiens) (UniProt Q9H2K8); conditions: at 1 µM
T7 sequence (whole entry): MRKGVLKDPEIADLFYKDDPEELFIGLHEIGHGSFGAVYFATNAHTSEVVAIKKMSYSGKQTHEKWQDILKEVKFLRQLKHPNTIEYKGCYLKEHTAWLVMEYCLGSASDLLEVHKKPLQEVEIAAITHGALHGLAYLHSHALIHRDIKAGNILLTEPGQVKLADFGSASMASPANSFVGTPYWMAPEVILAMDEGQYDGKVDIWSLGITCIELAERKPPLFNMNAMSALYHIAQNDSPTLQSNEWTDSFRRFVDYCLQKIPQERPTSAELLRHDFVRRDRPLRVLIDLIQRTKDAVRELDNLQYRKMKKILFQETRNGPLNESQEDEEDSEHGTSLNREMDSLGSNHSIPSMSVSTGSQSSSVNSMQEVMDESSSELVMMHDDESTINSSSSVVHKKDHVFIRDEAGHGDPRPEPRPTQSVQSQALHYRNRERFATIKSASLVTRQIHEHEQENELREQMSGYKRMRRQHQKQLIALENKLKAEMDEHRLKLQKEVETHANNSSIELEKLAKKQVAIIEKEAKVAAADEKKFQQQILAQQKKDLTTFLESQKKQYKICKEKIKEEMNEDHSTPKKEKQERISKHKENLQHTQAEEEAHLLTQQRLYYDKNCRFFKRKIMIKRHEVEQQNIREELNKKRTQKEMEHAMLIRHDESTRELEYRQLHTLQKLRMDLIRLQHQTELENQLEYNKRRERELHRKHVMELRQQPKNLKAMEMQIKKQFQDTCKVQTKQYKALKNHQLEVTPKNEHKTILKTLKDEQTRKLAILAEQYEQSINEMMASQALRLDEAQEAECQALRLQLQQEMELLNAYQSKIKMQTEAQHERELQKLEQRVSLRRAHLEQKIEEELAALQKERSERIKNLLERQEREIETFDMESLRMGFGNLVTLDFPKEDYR

[14] = target: T7, Serine/threonine-protein kinase TAO3 (Homo sapiens); conditions: at 10 µM
[15] = target: Insulin receptor (Homo sapiens) (UniProt P06213); conditions: at 1 µM
Insulin receptor (Homo sapiens), sequence (P06213 28-758 limits assumed): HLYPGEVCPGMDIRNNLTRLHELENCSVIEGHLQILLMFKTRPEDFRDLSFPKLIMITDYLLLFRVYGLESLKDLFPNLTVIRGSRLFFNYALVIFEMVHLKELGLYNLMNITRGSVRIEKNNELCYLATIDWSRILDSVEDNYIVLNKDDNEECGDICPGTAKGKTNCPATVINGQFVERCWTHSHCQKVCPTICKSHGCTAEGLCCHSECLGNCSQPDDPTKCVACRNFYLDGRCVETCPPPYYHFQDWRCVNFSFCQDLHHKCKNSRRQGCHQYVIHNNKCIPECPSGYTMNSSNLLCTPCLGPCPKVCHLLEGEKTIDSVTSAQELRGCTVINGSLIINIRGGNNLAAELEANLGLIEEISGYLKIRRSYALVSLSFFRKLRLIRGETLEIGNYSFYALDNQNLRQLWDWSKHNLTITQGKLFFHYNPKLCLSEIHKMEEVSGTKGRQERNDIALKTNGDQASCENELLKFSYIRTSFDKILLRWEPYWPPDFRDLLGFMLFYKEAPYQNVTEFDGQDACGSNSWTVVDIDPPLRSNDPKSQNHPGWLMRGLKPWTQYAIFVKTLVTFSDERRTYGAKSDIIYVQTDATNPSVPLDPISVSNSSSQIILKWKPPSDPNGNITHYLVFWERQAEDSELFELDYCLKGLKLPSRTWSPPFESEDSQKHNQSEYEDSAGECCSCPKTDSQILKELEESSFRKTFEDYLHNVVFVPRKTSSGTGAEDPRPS
Insulin receptor (Homo sapiens), sequence (P06213 763-1382 limits assumed): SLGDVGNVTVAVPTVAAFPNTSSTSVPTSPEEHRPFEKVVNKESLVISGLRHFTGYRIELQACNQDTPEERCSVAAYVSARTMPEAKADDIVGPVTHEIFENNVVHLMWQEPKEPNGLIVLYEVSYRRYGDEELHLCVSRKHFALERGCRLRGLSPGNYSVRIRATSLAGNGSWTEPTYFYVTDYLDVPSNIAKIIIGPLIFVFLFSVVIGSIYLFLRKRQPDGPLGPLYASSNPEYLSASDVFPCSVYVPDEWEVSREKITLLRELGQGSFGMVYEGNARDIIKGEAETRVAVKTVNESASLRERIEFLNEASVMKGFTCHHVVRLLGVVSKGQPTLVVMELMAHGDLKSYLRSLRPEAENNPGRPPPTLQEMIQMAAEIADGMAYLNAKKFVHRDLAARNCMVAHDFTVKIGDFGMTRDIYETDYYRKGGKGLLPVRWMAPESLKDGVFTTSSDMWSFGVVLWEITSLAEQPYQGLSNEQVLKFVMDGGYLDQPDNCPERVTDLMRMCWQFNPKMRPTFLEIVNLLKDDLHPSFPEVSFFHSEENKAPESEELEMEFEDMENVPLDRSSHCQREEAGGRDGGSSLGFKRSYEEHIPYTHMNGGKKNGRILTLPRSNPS

Structure (SMILES)	residual activity [1]	residual activity [2]	residual activity [3]	residual activity [4]	residual activity [5]	residual activity [6]	residual activity [7]	residual activity [8]	residual activity [9]	residual activity [10]	residual activity [11]	residual activity [12]	residual activity [13]	residual activity [14]	residual activity [15]
COc1cc2c(cc1OC)-c1n[nH]c(Nc3cccc(F)c3)c1C2	76%	61%	78%	52%	43%	78%	66%	109%	112%	101%	110%	–	–	–	–
N#C/C(=C1/Nc2ccccc2S1)c1ccnc(NCCc2cccnc2)n1	–	–	24%	71%	40%	96%	69%	113%	71%	–	83%	68%	84%	37%	127%
